Sampled rows, rich in hits. Any-hit rate of the full collection: about 21%.
Pf growth 96h: P. falciparum growth inhibition at 96 hour, primary screen for plastid delayed-death inhibitors; P. falciparum luciferase reporter growth, 96 h; Potency, µM (doses to about 28.7 µM), actives largely listed as inhibitors; 320,000 tested, 6.9% active; AID 504834; active = well fitted inhibition curve with a large enough effect; inconclusive = small, poorly fitted or top-dose-only effect, or another doubt; inactive = no such curve, though single readings can be large or run the other way
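Infected RBCs, 2% Hct / 0.05% parasitemia final; luciferase-reporter P. falciparum; cpd 96 h, 37 C, 5% CO2; luciferase detection reagent; luminescence.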
Pf growth 48h: P. falciparum growth inhibition at 48 hours (one generation); P. falciparum luciferase growth in erythrocytes, 48 h; Potency, µM (top dose mostly 28.7 µM), most hits filed as inhibitors; 310,000 tested, 5.9% active; AID 504832; active = well fitted inhibition curve with a large enough effect; inconclusive = small, poorly fitted or top-dose-only effect, or another doubt; inactive = no such curve, though single readings can be large or run the other way
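Luminescence readout; reporter = integrated firefly luciferase in P. falciparum. RBC culture at 2% hematocrit, 0.1% parasitemia final, 37 C/5% CO2; decreased signal taken as growth inhibition.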
NS1 function inh: inhibitors of influenza NS1 protein function; Potency, µM (series often up to 46.1 µM); 270,000 tested, 0.4% active; note: actives are rising curves; nearly all actives have a fitted effect of over 50% in size
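S. cerevisiae expressing influenza A NS1, grown in glucose, washed, then diluted 1:100 into pH 6.0 -URA galactose medium with 23 nl compound. Growth recovery read as OD600; NS1-free strain serves as control.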
SARS PLP yeast: inhibitors of SARS-CoV papain-like protease in yeast; Potency, µM (doses to about 32.9 µM), actives largely listed as activators; AID 485353; 330,000 tested, 0.19% active; S. cerevisiae expressing SARS-CoV PLpro, growth rescue; note: nearly all actives have a fitted effect of over 55% in size
Cycloheximide cs: affects cycloheximide protein synthesis inhibition readout, counter-screen | max response, % | cell reporter, cycloheximide protein synthesis inhibition counterscreen | 300,000 tested, 12% active; in the data active = max response mostly above about 13%, no sharp cut-off; inactive = mostly below about 14%; note: read at 38.3 µM for the half of the compounds with a filed dose
Shiga inhibitor: inhibitors of Shiga toxin in Vero cells | Vero cells, Shiga toxin protein synthesis inhibition reporter | inhibition, % at 38.7 µM | 290,000 tested, 9.2% active | AID 2315; in the data active = inhibition mostly above about 28%, no sharp cut-off; inactive = mostly below about 43%
Hits are given with their value; – = inactive; ? = inconclusive; · = no result shown; [ ] = another dose, or the depositor's remark. Unless noted, calls come from the whole dose curve.

SMILES	Pf growth 96h	Pf growth 48h	NS1 function inh	SARS PLP yeast	Cycloheximide cs	Shiga inhibitor
COc1ccccc1NS(=O)(=O)c1cccc(C(=O)N/N=C2\CC(=O)CC(C)(C)C2)c1	?	13µM	–	–	–	–
CCOc1ccc(NC(=O)CN2C(=O)C(C)SC(C)C2=O)cc1 (stereo not given)	–	–	·	–	25	–
Nc1ccc(C(=O)Nc2ccc3nc(-c4ccncc4)[nH]c3c2)cc1	–	?	–	–	–	–
O=C1/C(=C\c2ccco2)NC(=S)N1c1ccccc1	?	–	–	–	18	–
COc1ccc(S(=O)(=O)N2CCN(c3ccccc3OC)CC2)cc1OC	?	–	–	–	–	–
COc1ccc(-c2ccccc2)cc1NCc1ccccc1C	?	–	–	–	44	–
C=CCN(C(=O)c1csnn1)C(C(=O)NC1CCCCC1)c1ccc(F)cc1 (stereo not given)	?	?	–	–	–	–
O=C(Nc1ccc2c(c1)CCC2)Nc1ccc(F)cc1F	?	–	–	–	67	74
CC(=O)Nc1cccc(C(=O)OCc2ccc([N+](=O)[O-])cc2)c1	–	–	–	–	–	–
Cc1cc2sc(C)[n+](CCCOS(=O)(=O)O)c2cc1C	·	·	–	·	·	·
CCOC(=O)c1cc2c(ccn2C)n1CC(=O)N1CCC(Cc2ccccc2)CC1	?	10.4µM	–	–	–	–
CCCCCCN(C(=O)CCCCCN1C(=O)NC(c2ccc(Cl)cc2)C(C(=O)OCc2ccccc2)=C1C)C(C(=O)NCCCC)c1ccc(OCC(=O)OC)c(C(=O)OC)c1 (stereo not given)	?	7.4µM	–	–	–	–
O=c1oc2ccccc2c(Nc2ccc(F)cc2)c1[N+](=O)[O-]	–	?	·	–	–	–
Cc1ccc(S(=O)(=O)Nc2cc(C(F)(F)F)ccc2N2CCOCC2)c(C)c1	11.7µM	?	–	–	–	–
O=C(c1cccc(C(F)(F)F)c1)C1CCCN(C(=O)Cn2cncn2)C1 (stereo not given)	–	–	–	–	13.4	–
CC(C)(C)OC(=O)CNC(=O)c1nc[nH]c1C(=O)N1CCNCC1	–	–	·	–	·	·
CCc1nnc(NC(=O)CN2CCN(c3ccccc3F)CC2)s1	–	–	–	–	–	–
CN1CCN(C(=O)/C(=C\c2cccnc2)NC(=O)c2cccc(Br)c2)CC1	–	–	–	–	–	–
O=C(CSc1ccccc1)N1CCCC(Nc2ccccc2)C1 (stereo not given)	–	–	–	–	–	–
COc1cc(/C=N/c2oc(C)c(C)c2C#N)cc(Br)c1O	–	–	–	–	–	–
O=C(C(=O)N1CCOCC1)c1cn(CCCOc2ccccc2)c2ccccc12	–	–	–	–	–	–
N/C(=N\N=C\c1cccc([N+](=O)[O-])c1)c1nonc1N	–	–	–	–	49.7	75.7
COc1ccccc1NC(=O)Nc1nc(CC(=O)Nc2ccc(F)cc2)cs1	?	?	·	–	·	·
CCn1c(NCc2c[nH]c3ccccc23)nc2ccccc21	·	·	–	·	·	·
Cc1nc2c(ccc3c([N+](=O)[O-])cccc32)c(C)c1C	–	–	·	–	37	–
SMILES	Pf growth 96h	Pf growth 48h	NS1 function inh	SARS PLP yeast	Cycloheximide cs	Shiga inhibitor
COCC(=O)N(Cc1cc2cc(OC)ccc2[nH]c1=O)c1ccccc1	–	–	–	–	16	–
CC(C)NC(=O)c1onc(CSc2ccc(F)c(F)c2)c1C(=O)O	?	–	–	–	–	–
COc1ccccc1NC(=S)NNC(=O)c1ccccc1Br	–	–	–	–	27	88
O=C(COc1coc(CN2CCN(c3ccccc3F)CC2)cc1=O)NCC1CCCO1 (stereo not given)	?	–	·	–	·	·
C=C1SC(=Nc2c(C)cccc2Cl)N(C(=O)c2sc3ccccc3c2Cl)C12CCCCC2	1.9µM	?	–	–	–	–
CCCC(=O)NNc1c2ccccc2nc2ccccc12	9.3µM	–	–	–	–	–
CC(=O)N1N=C(c2c(O)n(C)c(=O)n(C)c2=O)CC1c1ccccc1 (stereo not given)	2.6µM	3.7µM	–	–	–	–
COc1ccccc1CCc1nnc(CCC(=O)NCCOc2cccnc2)o1	–	–	–	–	–	–
Cc1ccc(NC(=O)NC2=N/C(=C(/C#N)C(=O)N3CCCC3)c3ccccc32)cc1	?	–	–	–	20	–
COc1ccc(S(=O)(=O)N2CCCCCC2)cc1NC(=O)c1c2c(nc3ccccc13)CCN(Cc1ccccc1)C2	1.5µM	1.5µM	–	–	–	–

Screening results: PubChem, National Center for Advancing Translational Sciences (NCATS)
